From PubChem
Rin1 Abl inh: inhibitors of human Rin1-Abl protein interaction; inhibition, % at 7.35 µM; TR-FRET Rin1/Abl binding, biochemical; actives 0.4% (n = 360,000); P00519+Q13671; in the data active means inhibition above about 5%, passing the limit was not always enough
PAFAH1B2 inh: inhibitors of human PAFAH1B2. P68402. actives 1.2% (n = 340,000). inhibition, % at 3.39 µM. recombinant PAFAH1B2, FP-rhodamine activity probe, fluorescence polarization;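 active means inhibition above the mean of all tested compounds plus 3 SD, cut at about 24% in these data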;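 further: 0% = enzyme with DMSO and 100% = wells lacking PAFAH1B2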
PAFAH2 inh: PAFAH2 (human) inhibition | inhibition, % at 3.39 µM | Q99487 | recombinant PAFAH2, FP-rhodamine activity probe, fluorescence polarization | actives 0.99% (n = 340,000) | AID 492956;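 active means inhibition above the mean over all tested compounds plus 3 SD, cut at about 30% in these data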;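 further: inhibitors block probe labeling of enzyme so polarization drops; 0% = enzyme with DMSO and 100% = wells lacking PAFAH2 protein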
PAFAH1B3 FP inh: PAFAH1B3 (human) inhibition; recombinant PAFAH1B3, FP-rhodamine probe, fluorescence polarization; inhibition, % at 3.39 µM; actives 0.28% (n = 340,000); Q15102;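 active means inhibition above the screen-wide average of all tested compounds plus 3 SD, cut at about 25% in these data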;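 further: 0% = enzyme with DMSO only and 100% = wells lacking PAFAH1B3 protein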
E coli Lon inh: E. coli protease La inhibition; actives 0.42% (n = 360,000); AID 602123; purified E. coli Lon protease, fluorescence polarization; inhibition, % at 7.94 µM; P0A9M0; in the data active means inhibition above about 13%, passing the limit was not always enough;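 further: 0% = enzyme with probe and DMSO and 100% = no enzyme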
pPAFAH inh: pPAFAH (human) enzyme inhibition; Q13093; recombinant pPAFAH, FP-rhodamine probe fluorescence polarization; inhibition, % at 3.39 µM; actives 1.5% (n = 330,000); AID 463082;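 active means inhibition above the mean inhibition across the screen plus 3 SD, cut at about 25% in these data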;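 further: inhibitors block binding of the rhodamine activity-based probe so polarization drops; 0% = enzyme with DMSO and 100% = wells lacking pPAFAH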
* hit, by the source's call; . = no result given. Rows were chosen to be rich in hits. Some 3.1% of all compounds tested hit in one or more screens of this group.

SMILES	Rin1 Abl inh	PAFAH1B2 inh	PAFAH2 inh	PAFAH1B3 FP inh	E coli Lon inh	pPAFAH inh
COCc1ccc(-c2c(-c3ccsc3)sc3ccccc23)cc1	4.7	-0.6	2.9	12.0	-3.1	24.8*
CC[C@]12c3[nH]c4cc(CCC(=O)N(C)C)ccc4c3CCN1C(=O)[C@@H](CC(=O)NCc1cccc(C(F)(F)F)c1)C[C@@H]2C(=O)N1CCN(C(=O)C2CC2)CC1	-1.1	4.7	-1.7	8.5	-2.2	7.0
Cc1cccc(NC(=O)CSc2n[nH]c(-c3cccnc3)n2)c1	3.6	-0.3	-6.9	-4.3	-6.6	-2.8
O=C(NCCc1ccc(Cl)cc1)C1CCC(=O)N1C1CCCC1 (stereo unspecified)	-3.6	55.9*	2.5	4.9	11.2	-1.9
CC(C)c1ccc(S(=O)(=O)/N=C2/C=C(Sc3ncn[nH]3)C(=O)c3ccccc32)cc1	7.7*	45.7*	51.1*	48.7*	16.7	8.6
O=C(NC1CCCCC1)NC1C2CC3CC(C2)CC1C3 (stereo unspecified)	0.5	8.1	1.0	8.1	-12.8	10.0
CS(=O)(=O)Nc1ccc(F)cc1	.	.	.	.	-6.6	.
CN1C[C@@H]2C(c3ccc(C(F)(F)F)cc3)C3(c4cccnc4)CC2(C3)[C@H]1c1ccccc1 (stereo partly specified)	6.7	3.0	0.1	5.4	3.0	-7.5
CCOc1ccc(CCN2C(=S)N([C@@H](Cc3ccc(O)cc3)CN3CCC[C@@H]3CN3C(=S)NC[C@@H]3CC(C)C)C[C@@H]2CC(C)C)cc1	4.2	.	.	.	-0.8	.
COc1cccc2c1OC1(N3CCOCC3)CCCCC1C2C[N+](=O)[O-] (stereo unspecified)	-2.2	.	.	.	4.1	.
Cc1ccc(NS(=O)(=O)c2ccc(NC(=O)c3ccccc3C(=O)O)cc2)cc1C	-2.1	.	.	.	-3.9	25.7*
CS(=O)(=O)ON=C1CCN(S(=O)(=O)c2ccccc2)CC1	4.4	5.6	0.1	9.1	-6.1	-0.7
O=C(CCC1CCCN(C(=O)c2ccc3c(c2)OCO3)C1)N1CCN(c2ccccn2)CC1 (stereo unspecified)	3.8	2.6	-2.6	4.5	4.9	26.7*
Cc1cc(C)nc(N(C#N)Cc2ccc([N+](=O)[O-])cc2)n1	-1.2	-5.8	-3.9	4.6	6.9	-1.8
CC(=O)c1c2c3c(cccc3n(C)c1=O)C(=O)c1ccccc1-2	.	.	.	.	.	10.6
O=C(Nc1ccc2ncccc2c1)c1cccc(Br)c1	-1.3	3.1	-3.0	4.2	10.2	-2.5
COc1cc(C(c2c(C(=O)O)[nH]c3ccccc23)c2c(C(=O)O)[nH]c3ccccc23)ccc1OCc1ccccc1	-0.5	57.3*	25.7	7.8	1.1	17.9
COc1cc(OC)c(NC(=O)CCNS(=O)(=O)c2ccc3c(c2)oc(=O)n3C)cc1Cl	-0.2	-3.0	6.1	1.8	-7.7	24.7*
Cc1c(OCC(=O)N[C@@H](Cc2ccccc2)C(=O)O)ccc2c3c(c(=O)oc12)CCC3	-1.6	4.5	4.6	2.2	2.1	8.3
O=C(Nc1cccc(C(F)(F)F)c1)c1csc([C@@H]2O[C@H](CO)[C@@H](O)[C@H]2O)n1	-4.2	.	.	.	-1.0	.
O=C(OCn1nnc2ccccc2c1=O)c1ccc(F)c(S(=O)(=O)N2CCOCC2)c1	-0.2	.	.	.	-5.6	.
Cn1cccc1C(=O)OCC(=O)c1cc2ccccc2o1	-2.9	1.2	18.1	1.5	-9.4	22.9
Cc1cc(NC(=O)c2ccc(NC(=O)C3CC3)cc2)no1	0.3	-0.1	0.2	0.5	-1.5	7.9
O=C(NCc1nc(-c2ccc(C(F)(F)F)cc2)no1)Nc1ccc(OC(F)(F)F)cc1	-1.2	.	.	.	3.0	-37.5
O=C(CSc1n[nH]c(=O)n1C1CC1)Nc1ccccc1	5.2	5.1	-3.4	-6.0	-2.2	3.0
SMILES	Rin1 Abl inh	PAFAH1B2 inh	PAFAH2 inh	PAFAH1B3 FP inh	E coli Lon inh	pPAFAH inh
CCC(=O)OC1(C)C(=O)C2=COC(c3ccc(OC)cc3)=CC2=C(Br)C1=O (stereo unspecified)	2.0	5.5	6.0	14.1	-10.3	11.8
Cc1cccc2c(N=Nc3ccc(S(=O)(=O)Nc4cccc(Cl)c4)cc3[N+](=O)[O-])c(O)[nH]c12	-1.4	26.1*	7.8	20.7	2.4	28.4*
Cc1c(C(c2ccccc2)c2c(C)n(C)n(-c3ccccc3)c2=O)c(=O)n(-c2ccccc2)n1C	3.1	3.4	-2.2	8.0	2.4	-0.5
CCCCCCCCOC(=O)c1ccc(N)cc1	3.7	7.6	54.9*	5.1	3.3	31.9*
O=C(O)c1ccc(-n2cccc2/C=C2/SC(=O)N(CC(=O)N3CCCC3)C2=O)cc1	0.3	12.3	37.6*	23.1	-5.7	33.6*
CC(=O)c1c(C)[nH]c(C(=O)Nc2cccc(C(F)(F)F)c2)c1C	-1.5	0.5	7.8	-2.9	5.0	-1.3
Oc1ccc(-c2c(-c3ccsc3)sc3ccccc23)cc1	-2.4	2.0	0.9	2.4	6.7	29.1*
CCCCCN(C(=O)CCC(=O)OCC(=O)N(C)Cc1ccc(C)cc1)c1c(N)n(CCCC)c(=O)[nH]c1=O	3.1	7.1	15.1	3.0	-0.6	4.8
O=C(NCCc1ccc(Cl)cc1)C1CCC(=O)N(C2CCCCCC2)C1 (stereo unspecified)	1.8	2.6	3.1	5.4	-6.1	2.0
Nc1c(C(=O)Nc2ccccc2F)sc2nc(-c3ccco3)ccc12	-0.4	-3.4	23.8	3.2	-23.6	31.2*
Cc1cc(/C=N/n2c(COc3ccccc3)nc3ccccc3c2=O)c(O)c([N+](=O)[O-])c1	-2.3	7.8	-7.3	16.3	-12.4	30.6*
O=C(COC(=O)c1ccc(O)cc1)Nc1ccc(Cl)cc1	.	.	.	.	.	27.3*
CCOC(=O)Cc1cc(=O)n2[nH]c(-c3ccc(C)cc3)cc2n1	-2.5	3.3	5.8	-1.4	-3.9	34.0*
O=C(COc1ccccc1[N+](=O)[O-])OCC(=O)c1ccc(Br)s1	-78.3	1.9	13.1	1.3	-3.6	25.6*
N/C(Cc1cccs1)=N\OC(=O)COc1ccc(Br)cc1	0.2	28.3*	2.4	9.0	-2.6	20.8
COc1ccc(NC(=O)C2CCCN(C(=O)c3ccc(Cl)cc3)C2)cc1S(=O)(=O)N(C)C (stereo unspecified)	1.0	2.8	-2.0	-11.5	4.9	-5.0
CSc1nc2ccc(NS(=O)(=O)c3ccc4c(c3)OCCO4)cc2s1	0.7	0.0	-1.2	4.3	-5.4	30.4*
O=S(=O)(Nc1ncnc2sc3c(c12)CCC3)c1cc(F)ccc1F	-1.1	2.5	0.2	5.5	-6.3	30.0*
O=C1CC(/C=C/c2ccco2)=Nc2ccccc2N1	4.3	6.2	6.8	9.7	-7.3	26.5*
Cc1ccc(NS(=O)(=O)c2cccc(C(=O)NCCCN3CCOCC3)c2)cc1	-2.3	1.5	10.1	-0.7	0.5	34.2*
CCOc1cc(/C=N/N=C2/NC(=O)C(CC(=O)O)S2)ccc1OCc1ccc(Cl)cc1Cl (stereo unspecified)	-0.1	8.7	16.5	7.5	3.5	26.4*
